The values that follow come from article PMC8384837, “Expanding the binding specificity for RNA recognition by a PUF domain”.

Holding throughout (test): yeast three-hybrid, YBZ-1, SC-Leu-His + 0.5 mM 3-AT, 4 days
Holding throughout (conditions): tags: N-Gal4 AD-HA kept; label: inside an RPR1-promoter hybrid RNA with tandem MS2 sites; ssRNA

One test addresses PUM1 PUF domain R1-RST (Homo sapiens, UniProt Q14671 828-1176, S863R;R864S;Q867T). In a few lines: (§1)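 Matching RNA elements and Pumilio-1 PUF domain libraries, randomized at the three base-contacting residues of every repeat, were co-expressed from a centromeric plasmid in strain YBZ-1 (LexA–MS2 coat fusion, HIS3 reporter). The repeat regions were PCR-amplified and Illumina-sequenced from cells grown four days on SC-Leu (input) or SC-Leu-His + 0.5 mM 3-AT (selection). The interaction score is the log change in variant frequency from input to selection. It is computed in log2, with a pseudocount of 1 for absent variants.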

The target of the next test is PUM1 PUF domain R8-KHL (Homo sapiens, UniProt Q14671 828-1176, N1122K;Y1123H;Q1126L). The essentials: as §1
The target of the next test is PUM1 PUF domain R3-WCA (Homo sapiens, UniProt Q14671 828-1176, C935W;R936C;Q939A). In a few lines:
as §1

In the next test the target is PUM1 PUF domain R3-MWY (Homo sapiens, UniProt Q14671 828-1176, C935M;R936W;Q939Y). In a few lines: as §1
The target of another test is PUM1 PUF domain R5-QTI (Homo sapiens, UniProt Q14671 828-1176, C1007Q;R1008T;Q1011I). The essentials: as §1
The next test has as its target PUM1 PUF domain R3-GPW (Homo sapiens, UniProt Q14671 828-1176, C935G;R936P;Q939W). In a few lines:
as §1

A further test deals with T1, PUM1 PUF domain R6-RYT (Homo sapiens, UniProt Q14671 828-1176, N1043R;Q1047T).
T1 sequence: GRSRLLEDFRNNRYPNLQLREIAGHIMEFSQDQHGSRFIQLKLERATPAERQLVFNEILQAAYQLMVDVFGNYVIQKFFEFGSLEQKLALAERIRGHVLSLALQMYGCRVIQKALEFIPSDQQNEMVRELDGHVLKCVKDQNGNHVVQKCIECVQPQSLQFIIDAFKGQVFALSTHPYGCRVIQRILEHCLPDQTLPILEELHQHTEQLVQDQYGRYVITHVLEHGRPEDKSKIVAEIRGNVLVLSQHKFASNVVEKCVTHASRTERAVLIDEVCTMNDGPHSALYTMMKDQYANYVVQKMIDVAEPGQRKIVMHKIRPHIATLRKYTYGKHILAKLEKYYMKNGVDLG
The essentials:
as §1

Another test deals with PUM1 PUF domain R4-RRY (Homo sapiens, UniProt Q14671 828-1176, N971R;H972R;Q975Y). In a few lines:
as §1

The next test concerns the target PUM1 PUF domain R3-EFV (Homo sapiens, UniProt Q14671 828-1176, C935E;R936F;Q939V). The essentials:
as §1

Another test deals with PUM1 PUF domain R5-LYV (Homo sapiens, UniProt Q14671 828-1176, C1007L;R1008Y;Q1011V). In a few lines:
as §1

“GGCUAGAACUAGUGGAUCCCCCGGCGCCCGGCGGCUCGAGCCCGGGUAAGUGUAAAUCGUCUGCAUGCCGCCGGGCGCCAUGCCUGCAGGUCGACUCUAGAAAACAUG”: the binding signal with PUM1 PUF domain R1-RST was 5.18 log2 enrichment (interaction score).
For “GGCUAGAACUAGUGGAUCCCCCGGCGCCCGGCGGCUCGAGCCCGGGUAAGCGUAAAUAGUCUGCAUGCCGCCGGGCGCCAUGCCUGCAGGUCGACUCUAGAAAACAUG”, in the test with PUM1 PUF domain R8-KHL, the binding signal is 5.8 log2 enrichment (interaction score).
For the sequence “GGCUAGAACUAGUGGAUCCCCCGGCGCCCGGCGGCUCGAGCCCGGGUAAGUGUAAGUAGUCUGCAUGCCGCCGGGCGCCAUGCCUGCAGGUCGACUCUAGAAAACAUG”, the binding signal with PUM1 PUF domain R3-WCA is 3.27 log2 enrichment (interaction score).
Consider “GGCUAGAACUAGUGGAUCCCCCGGCGCCCGGCGGCUCGAGCCCGGGUAAGUGUAAUUAGUCUGCAUGCCGCCGGGCGCCAUGCCUGCAGGUCGACUCUAGAAAACAUG”, for which the binding signal in the test with PUM1 PUF domain R3-MWY was 3.31 log2 enrichment (interaction score).
As to “GGCUAGAACUAGUGGAUCCCCCGGCGCCCGGCGGCUCGAGCCCGGGUAAGUGUGAAUAGUCUGCAUGCCGCCGGGCGCCAUGCCUGCAGGUCGACUCUAGAAAACAUG”, the binding signal with PUM1 PUF domain R5-QTI was 3.11 log2 enrichment (interaction score).
Take “GGCUAGAACUAGUGGAUCCCCCGGCGCCCGGCGGCUCGAGCCCGGGUAAGUGUAAAUUGUCUGCAUGCCGCCGGGCGCCAUGCCUGCAGGUCGACUCUAGAAAACAUG”: the binding signal with PUM1 PUF domain R1-RST was 3.88 log2 enrichment (interaction score).
Take “GGCUAGAACUAGUGGAUCCCCCGGCGCCCGGCGGCUCGAGCCCGGGUAAGUGUAAAUAGUCUGCAUGCCGCCGGGCGCCAUGCCUGCAGGUCGACUCUAGAAAACAUG”: the binding signal was 4.04 log2 enrichment (interaction score) in the test with PUM1 PUF domain R3-GPW; 2.71 log2 enrichment (interaction score) with PUM1 PUF domain R6-RYT; 2.87 log2 enrichment (interaction score) in the test with PUM1 PUF domain R4-RRY; 3.71 log2 enrichment (interaction score) in the test with PUM1 PUF domain R3-EFV; 3.28 log2 enrichment (interaction score) with PUM1 PUF domain R5-LYV; 4.75 log2 enrichment (interaction score) with PUM1 PUF domain R8-KHL.
For “GGCUAGAACUAGUGGAUCCCCCGGCGCCCGGCGGCUCGAGCCCGGGUAAGUGUAAAUGGUCUGCAUGCCGCCGGGCGCCAUGCCUGCAGGUCGACUCUAGAAAACAUG”, the binding signal with PUM1 PUF domain R1-RST was 2.92 log2 enrichment (interaction score).
